TGFb inhibitor: blocks TGF-b signaling | HepG2 CAGA-GFP TGF-b/SMAD3 reporter, GFP fluorescence, 18 h; TGF-beta stimulated, 500 pg/mL final | AID 588855 | 410,000 tested, 1.2% active | Potency, µM (doses to about 46.1 µM), most hits filed as inhibitors; also: nearly all actives have a fitted effect of over 65% in size
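Smad-responsive CAGA-GFP expression was quantified in HEPG2 cells exposed to compounds and 500 pg/mL final TGF-beta for 18 h at 37 degrees C; unstimulated wells defined full inhibition.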
ATXN2 expr inh: inhibitors of ATXN2 expression | HEK-293 ATXN2-luciferase reporter, luminescence, 24 h | 360,000 tested, 0.72% active | Potency, µM (top dose mostly 57 µM), usual class: inhibitors; also: nearly all actives have a fitted effect of over 55% in size
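ATXN2-luciferase reporter cells (luciferase flanked by upstream and downstream ATXN2 gene portions) were treated 24 h at 37 °C with compounds at up to 57 uM. SteadyGlo luminescence gave expression; GF-AFC fluorescence gave viability.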
ATXN viability: cell viability loss in ATXN counter-screen | S2 cells (HEK-293 line with an ATXN2-luciferase reporter) viability, CellTiter-Fluor protease fluorescence, 24 h | Potency, µM (highest dose often 56.7 µM), hits mostly cytotoxic | 400,000 tested, 0.49% active; also: nearly all actives have a fitted effect of over 40% in size
12-LOX inh: ALOX12 (human) lipoxygenase inhibition. purified 12hLO, xylenol orange hydroperoxide absorbance. 580,000 tested, 1.1% active. Potency, µM (series often up to 108 µM), hits mostly inhibitors. P18054
Target sequence (P18054 whole entry, looked up): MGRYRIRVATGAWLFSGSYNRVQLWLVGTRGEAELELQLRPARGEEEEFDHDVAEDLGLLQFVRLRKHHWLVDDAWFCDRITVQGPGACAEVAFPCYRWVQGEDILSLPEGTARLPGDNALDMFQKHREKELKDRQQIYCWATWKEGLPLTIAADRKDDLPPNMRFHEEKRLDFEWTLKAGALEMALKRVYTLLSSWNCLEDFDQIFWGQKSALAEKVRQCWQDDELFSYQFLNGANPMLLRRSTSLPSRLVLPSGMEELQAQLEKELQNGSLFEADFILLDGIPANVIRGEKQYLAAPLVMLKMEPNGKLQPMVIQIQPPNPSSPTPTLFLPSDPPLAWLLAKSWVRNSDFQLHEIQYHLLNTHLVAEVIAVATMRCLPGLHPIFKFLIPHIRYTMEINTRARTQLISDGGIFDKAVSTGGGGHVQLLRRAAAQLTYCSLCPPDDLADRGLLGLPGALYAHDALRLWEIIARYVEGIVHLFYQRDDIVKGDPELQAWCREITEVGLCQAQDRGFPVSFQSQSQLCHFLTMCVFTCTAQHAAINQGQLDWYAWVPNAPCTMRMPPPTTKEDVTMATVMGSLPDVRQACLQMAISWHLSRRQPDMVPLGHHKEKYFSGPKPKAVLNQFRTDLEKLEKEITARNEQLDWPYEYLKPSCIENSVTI
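Purified human 12hLO (150 nM final) in 25 mM Hepes, 0.01% Triton X-100, pH 7.0 was preincubated 15 min at room temperature with compound. Then 40 uM arachidonic acid was added, 30 min. Hydroperoxide was read by Fe-XO absorbance ratio 573/405 nm.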
HepG2 tox-1: kills HepG2 cells in TGF-b inhibitor counter-screen; HepG2 CAGA-GFP viability, ATP luminescence, 18 h; Potency, µM (top dose mostly 46.1 µM), hits mostly cytotoxic; 410,000 tested, 0.76% active; AID 588856
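CellTiter-Glo luminescence gave cytotoxicity after 18 hours at 37 degrees C. The cells were HepG2 CAGA-GFP in 1% FBS DMEM, stimulated with 500 pg/mL TGF-beta after compound addition. %Activity was normalised to no-cell wells (complete cell-killing) and DMSO (no toxicity), and curves were fitted and classified.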
TGFb confirm: TGF-b pathway inhibition, cherry-pick retest; shares compounds with TGFb inhibitor; HepG2 CAGA-GFP TGF-b reporter, GFP fluorescence, 18 h; cells stimulated with TGF-beta, 500 pg/mL; Potency, µM (doses to about 46.1 µM), actives largely listed as inhibitors; 1,600 tested, 63% active; AID 720534; also: nearly all actives have a fitted effect of over 65% in size
HepG2 tox-2: HepG2 cytotoxicity, TGF-b inhibitor counterscreen; shares compounds with TGFb inhibitor; 1,600 tested, 27% active; Potency, µM (doses to about 46.1 µM), hits mostly inhibitors; HepG2 CAGA-GFP viability, ATP luminescence, 18 h; cells stimulated with TGF-beta, 500 pg/mL; also: nearly all actives have a fitted effect of over 70% in size
CCL64 TGFb inh: TGF-b inhibition, CCL64 orthogonal assay; shares compounds with TGFb inhibitor; 1,600 tested, 41% active; Potency, µM (highest dose often 46.1 µM), hits mostly inhibitors; CCL64 CAGA-GFP reporter, TGF-b stimulated, GFP fluorescence, 18 h; also: nearly all actives have a fitted effect of over 65% in size
TGFb COP inh: blocks TGF-b signaling in HepG2 COP reporter; shares compounds with TGFb inhibitor; HepG2 COP-GFP TGF-b reporter, GFP fluorescence, 18 h; cells stimulated by added recombinant TGF-beta; Potency, µM (doses to about 46.1 µM), actives largely listed as inhibitors; 1,600 tested, 3% active; AID 720537; also: nearly all actives have a fitted effect of over 70% in size
A number is an active result; [ ] = remark or other dose. A selection: hits, their analogues and other compounds. The true share with any hit is near 2.7%. Calls follow the shape of the dose curve; as a rule, active = well fitted curve in the direction sought with a large enough effect; inconclusive = small, poorly fitted or top-dose-only effect, or another doubt; inactive = no such curve, though single readings can be large; an effect the other way counts as inactive or inconclusive.

What do the screens show for `CCN1CCN(Cc2ccc(NC(=O)c3ccc(C)c(NC(=O)c4ccno4)c3)cc2C(F)(F)F)CC1`?
TGFb inhibitor: inactive; ATXN2 expr inh: inactive; ATXN viability: inactive; 12-LOX inh: inactive; HepG2 tox-1: inactive

What do the screens show for `COc1ccc2c(C)nc(Nc3nc(-c4ccccc4)cc(=O)[nH]3)nc2c1`?
TGFb inhibitor: 4µM; ATXN2 expr inh: inactive; ATXN viability: inconclusive; 12-LOX inh: inactive; HepG2 tox-1: inactive; TGFb confirm: 2.3µM; HepG2 tox-2: 5.8µM; CCL64 TGFb inh: inconclusive; TGFb COP inh: inactive

How did CCN(CC)C(=O)[C@H]1C[C@H](CC(=O)NC/C=C(\C)CCC=C(C)C)C(=O)N2CCc3c([nH]c4cc(CCC(=O)N(C)C)ccc34)[C@]12C do in these assays?
TGFb inhibitor: 12.6µM; ATXN2 expr inh: inconclusive; ATXN viability: inconclusive; HepG2 tox-1: inactive; TGFb confirm: 23.1µM; HepG2 tox-2: inconclusive; CCL64 TGFb inh: inconclusive; TGFb COP inh: inactive

Results for Cc1ccc(-c2c(C(=O)NCc3ccc(F)cc3)oc(=O)c3ccccc23)cc1 ?
TGFb inhibitor: inconclusive; ATXN2 expr inh: inactive; ATXN viability: inactive; 12-LOX inh: inactive; HepG2 tox-1: inactive; TGFb confirm: inconclusive; HepG2 tox-2: inactive; CCL64 TGFb inh: inactive; TGFb COP inh: inactive

Results for CCc1ccc(OCC(=O)Nc2ccc(-c3cc4ccccc4oc3=O)c(OC)c2)cc1 ?
TGFb inhibitor: inconclusive; ATXN2 expr inh: inactive; ATXN viability: inconclusive; 12-LOX inh: inactive; HepG2 tox-1: inactive; TGFb confirm: inconclusive; HepG2 tox-2: inactive; CCL64 TGFb inh: inactive; TGFb COP inh: inactive

What do the screens show for `COc1ccc(CNCC(O)COc2ccc(C(C)(C)c3ccccc3)cc2)cc1` (centres undefined)?
TGFb inhibitor: inconclusive; ATXN2 expr inh: inactive; ATXN viability: inactive; 12-LOX inh: inconclusive; HepG2 tox-1: inactive

How did CCOC(=O)c1c(C)[nH]c(C(=O)OCC(=O)Nc2ccc(Cl)cn2)c1C do in these assays?
TGFb inhibitor: inactive; ATXN2 expr inh: inactive; ATXN viability: inactive; 12-LOX inh: inactive; HepG2 tox-1: inactive

Results for COc1ccc(NC(=O)Nc2ccc(C)c(OCc3cc(=O)n4ccccc4n3)c2)cc1OC ?
12-LOX inh: inactive

Results for O=C(Nc1nnc(-c2cccs2)o1)c1cc(-c2ccccc2)nc2ccccc12 ?
TGFb inhibitor: 11µM; ATXN2 expr inh: inconclusive; ATXN viability: inconclusive; 12-LOX inh: inactive; HepG2 tox-1: inactive; TGFb confirm: 12µM; HepG2 tox-2: inconclusive; CCL64 TGFb inh: 15µM; TGFb COP inh: inactive

How did COc1cccc(-c2cnc3c(NC=O)cc(-c4ccccc4Oc4ccccc4)cn23)c1 do in these assays?
TGFb inhibitor: 10µM; ATXN2 expr inh: inactive; ATXN viability: inactive; 12-LOX inh: inactive; HepG2 tox-1: inactive; TGFb confirm: 12µM; HepG2 tox-2: inactive; CCL64 TGFb inh: inconclusive; TGFb COP inh: inactive

What do the screens show for `Cc1ccc(NCCC(=O)c2cccc([N+](=O)[O-])c2)cc1`?
TGFb inhibitor: 10µM; ATXN2 expr inh: inactive; ATXN viability: inactive; 12-LOX inh: inconclusive; HepG2 tox-1: inactive; TGFb confirm: 23µM; HepG2 tox-2: inconclusive; CCL64 TGFb inh: inconclusive; TGFb COP inh: inactive

What do the screens show for `Cc1ccccc1-c1cc(C(=O)Nc2sc(C(=O)OC(C)C)c(C)c2C#N)c2ccccc2n1`?
TGFb inhibitor: 3.5µM; ATXN2 expr inh: inconclusive; ATXN viability: inconclusive; 12-LOX inh: inactive; HepG2 tox-1: inactive; TGFb confirm: 5.2µM; HepG2 tox-2: 1.5µM; CCL64 TGFb inh: 5.8µM; TGFb COP inh: inactive

How did O=C(Nc1ccc(S(=O)(=O)N2CCOCC2)cc1)c1ccc([N+](=O)[O-])s1 do in these assays?
TGFb inhibitor: 4.5µM; ATXN2 expr inh: inactive; ATXN viability: inactive; 12-LOX inh: inconclusive; HepG2 tox-1: inactive; TGFb confirm: 1.6µM; HepG2 tox-2: 5.2µM; CCL64 TGFb inh: inactive; TGFb COP inh: inactive

Results for O=C(Nc1ccc(S(=O)(=O)N2CCOCC2)cc1)c1ccc([N+](=O)[O-])o1 ?
TGFb inhibitor: 6.3µM; ATXN2 expr inh: inconclusive; ATXN viability: inconclusive; 12-LOX inh: inactive; HepG2 tox-1: inactive; TGFb confirm: 3.3µM; HepG2 tox-2: 13µM; CCL64 TGFb inh: 12µM; TGFb COP inh: inconclusive

Results for O=C(CCn1cnc2ccccc2c1=O)NCc1ccccc1Cl ?
TGFb inhibitor: inactive; ATXN2 expr inh: inactive; ATXN viability: inactive; 12-LOX inh: inactive; HepG2 tox-1: inactive

How did COc1cccc(Nc2cnc3ccc(-c4ccc(F)cc4)nn23)c1 do in these assays?
12-LOX inh: inactive

Results for COc1ccc(OCCCC(=O)Nc2nc(-c3ccccn3)cs2)cc1 ?
TGFb inhibitor: inactive; ATXN2 expr inh: inactive[11.3 µM]; ATXN viability: inactive; 12-LOX inh: inactive; HepG2 tox-1: inactive

What do the screens show for `O=C(c1cccs1)N(Cc1nc2sc3c(c2c(=O)[nH]1)CCCC3)C1CCCC1`?
TGFb inhibitor: inconclusive; ATXN2 expr inh: inactive; ATXN viability: inconclusive; 12-LOX inh: inactive; HepG2 tox-1: inactive; TGFb confirm: inconclusive; HepG2 tox-2: inconclusive; CCL64 TGFb inh: inconclusive; TGFb COP inh: inactive

What do the screens show for `CC(=O)Nc1ccc(NC(=O)c2cc([N+](=O)[O-])cc([N+](=O)[O-])c2)cc1`?
TGFb inhibitor: inactive; ATXN2 expr inh: inactive; ATXN viability: inactive; 12-LOX inh: inactive; HepG2 tox-1: inactive

How did CC(C)C[C@H]1CNC(=O)C(=O)N1C[C@@H]1CCCN1C[C@H](Cc1ccc(O)cc1)N1C[C@H](Cc2ccccc2)N(CC2CCCCCC2)C(=O)C1=O do in these assays?
ATXN2 expr inh: inactive; ATXN viability: inconclusive; 12-LOX inh: inconclusive

What do the screens show for `CC(=NNC(=S)N1CCCCC1)c1ccccn1`?
TGFb inhibitor: 0.63µM; ATXN viability: inconclusive; 12-LOX inh: 45µM; HepG2 tox-1: inactive; TGFb confirm: 1.3µM; HepG2 tox-2: inconclusive; CCL64 TGFb inh: 0.65µM; TGFb COP inh: inactive

How did CC(C)C[C@H]1CNC(=S)N1CC1CCCN1C[C@H](Cc1ccccc1)N1C[C@H](Cc2ccc(O)cc2)N(CC2CCCCC2)C1=S (some centres undefined) do in these assays?
TGFb inhibitor: 8.9µM; ATXN2 expr inh: inactive; ATXN viability: inactive; 12-LOX inh: inconclusive; HepG2 tox-1: inactive; TGFb confirm: 6.5µM; HepG2 tox-2: inactive; CCL64 TGFb inh: 21µM; TGFb COP inh: inactive

High-throughput results from PubChem.
